Experiment [1] is described as follows: ACEA_AR_agonist_AUC_viability: ACEA Biosciences xCELLigence Real-Time Cell Analysis on Androgen Receptor Agonism for Viability (AID 2283775).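 On AC50: viability read 80 hours after compound addition.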 The gist of the method:
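Real-time impedance tracking of 22Rv1 growth, readings every 5 min for 5 h then hourly; area-under-curve viability endpoint at 80 hours, relative to DMSO. Compounds at eight concentrations, 1:4 steps, top 100 uM, n = 2.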

Experiment [2] is described as follows: ACEA_AR_antagonist_AUC_viability: ACEA Biosciences xCELLigence Real-Time Cell Analysis on Androgen Receptor Antagonism for Viability (AID 2283776).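 Further: 22Rv1 human prostate cancer cells growing on impedance electrode plates; hits lower the growth signal relative to DMSO meaning cytotoxicity.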 A digest of the protocol: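 Viability endpoint from label-free cell-index monitoring: 22Rv1 cultures treated with an eight-point 1:4 dilution series starting at 100 uM final, AUC at 80 h fitted against DMSO.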
Experiment [3] is described as follows: STM_H9_NormalizedViability: Cytotoxicity Assessment at 120 hours in the Stemina devTOX quickPredict H9 human embryonic stem cell (hESC)-based Assay (AID 2283784). A digest of the protocol: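 Pluripotent H9 cells dosed, fresh medium plus compound q24h → cell layer read by CellTiter-Fluor → RFU blank-corrected, normalized to DMSO 0.1% mean. Loss-of-signal fit, DMSO as baseline.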

Experiment [4] in a line: ACEA_ER_AUC_viability: ACEA Biosciences xCELLigence Real-Time Cell Analysis on Estrogen Receptor Agonism for Viability (AID 2283782).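 Further: continuous compound exposure with impedance area under curve over 80 h; hit means loss of impedance signal meaning reduced cell growth or viability.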 A digest of the protocol: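 T-47D; phenol red-free RPMI1640 + 10% CS-FBS; 8 conc., 1:4 serial, max 100 uM final, ≤0.5% DMSO; n = 2; continuous exposure; impedance monitored to 80 h post-dose; AUC vs DMSO.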
In experiment [5] the target is AR (gene 367) (UniProt P10275). Put plainly: ACEA_AR_agonist_80hr: ACEA Biosciences xCELLigence Real-Time Cell Analysis on Androgen Receptor Agonism for Proliferation (AID 2283783).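 Further: hits increase impedance growth signal above DMSO baseline.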 The gist of the method:
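Androgen-driven proliferation in 22Rv1 cells is tracked as electrical impedance, taken 80 h after continuous exposure to compound (eight concentrations, 1:4 steps, maximum 100 uM final). Activity is fitted in the positive direction with DMSO as baseline.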

In experiment [6] the target is AR (gene 367) (UniProt P10275). Put plainly: ACEA_AR_antagonist_80hr: ACEA Biosciences xCELLigence Real-Time Cell Analysis on Androgen Receptor Antagonism for Proliferation (AID 2283787).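 Further: 22Rv1 human prostate cancer cells with growth followed by electrical impedance; hits lower the impedance growth signal relative to DMSO.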 A digest of the protocol: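 Growth-kinetic antagonist readout in 22Rv1 cells, taken 80 h after continuous compound exposure. Activity fitted as signal loss relative to DMSO negative control.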
Sequence of AR (gene 367) (P10275 whole entry, looked up): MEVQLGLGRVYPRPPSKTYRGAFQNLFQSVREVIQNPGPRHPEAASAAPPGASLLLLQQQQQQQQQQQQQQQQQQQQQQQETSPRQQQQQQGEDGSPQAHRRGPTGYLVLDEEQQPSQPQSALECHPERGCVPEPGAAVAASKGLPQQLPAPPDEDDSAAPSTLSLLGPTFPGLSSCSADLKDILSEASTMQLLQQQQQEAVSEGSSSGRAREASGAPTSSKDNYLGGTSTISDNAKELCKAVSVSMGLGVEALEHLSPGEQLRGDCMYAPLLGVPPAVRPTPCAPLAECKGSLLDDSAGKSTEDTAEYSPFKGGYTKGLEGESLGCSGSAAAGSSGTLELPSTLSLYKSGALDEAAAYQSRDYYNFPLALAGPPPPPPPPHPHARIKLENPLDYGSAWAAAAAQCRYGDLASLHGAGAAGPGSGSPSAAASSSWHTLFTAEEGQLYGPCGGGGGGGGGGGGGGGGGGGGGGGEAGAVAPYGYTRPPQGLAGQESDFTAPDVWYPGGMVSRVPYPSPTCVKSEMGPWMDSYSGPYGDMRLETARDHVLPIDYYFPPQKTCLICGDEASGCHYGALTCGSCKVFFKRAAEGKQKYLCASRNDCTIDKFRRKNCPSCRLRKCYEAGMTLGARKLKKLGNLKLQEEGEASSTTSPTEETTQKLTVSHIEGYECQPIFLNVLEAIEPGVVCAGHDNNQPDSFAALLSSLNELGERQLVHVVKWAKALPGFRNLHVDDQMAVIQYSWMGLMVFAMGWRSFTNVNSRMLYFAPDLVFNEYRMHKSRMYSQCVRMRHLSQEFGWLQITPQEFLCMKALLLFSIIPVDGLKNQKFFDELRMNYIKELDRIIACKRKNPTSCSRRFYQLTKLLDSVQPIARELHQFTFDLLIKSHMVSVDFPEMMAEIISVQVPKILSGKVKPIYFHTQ

SMILES strings stand for the structures. Results filed as inconclusive are left out. The source made the active and inactive calls. How the source made its calls: active means hit-call score of the fitted dose curve at least 0.9, where 1 is the maximum; inconclusive means response in the unintended direction; inactive means score below 0.9.

We go through 29 compounds from PubChem BioAssay (EPA / NIEHS).

For `Nc1ccc(Nc2ccccc2)cc1`, the values for the AC50 in experiment [1], in experiment [2] and in experiment [3] were 93 µM (active), 87.5 µM (active) and 6.7 µM (active), respectively.
For the compound `CCCCC(CC)COC(=O)c1ccc(C(=O)OCC(CC)CCCC)cc1` (stereo not given), the result in experiment [2], in experiment [5] and in experiment [6] was inactive. Also, the AC50 in experiment [4] was 80 µM (active).
For the compound `CC(C)CC(C)(O)C#CC(C)(O)CC(C)C` (stereo not given), the compound was classed as inactive in experiment [1], in experiment [2] and in experiment [3].
In the case of `CC(=O)OC[C@H]1O[C@@](COC(C)=O)(O[C@H]2O[C@H](COC(C)=O)[C@@H](OC(C)=O)[C@H](OC(C)=O)[C@H]2OC(C)=O)[C@@H](OC(C)=O)[C@@H]1OC(C)=O`, in experiment [2], the result was inactive.
Take `CNCc1ccc(NC(=O)c2c[nH]c3c2C(=O)CCC3)cc1`: the values for the AC50 in experiment [1] and in experiment [2] were 50 µM (active) and 67 µM (active), respectively. Further, the outcome in experiment [3] was inactive.
`CC(C)=CCC/C(C)=C\CO`: the outcome in experiment [2] and in experiment [5] was inactive.
Regarding `CC(C)CCCCCCOC(=O)c1ccc(C(=O)OCCCCCCC(C)C)c(C(=O)OCCCCCCC(C)C)c1`, in experiment [2], the outcome was inactive.
On to `NC(=O)NO`, for which the result in experiment [1] and in experiment [2] was inactive. Further, the AC50 in experiment [3] was 341 µM (active).
On to `Nc1cccc(N)c1`, for which the call in experiment [2] was inactive.
`CCN(C(=O)c1cc(C)cc(OC[C@H](C)Nc2ccncc2)c1)C(C)C`: the AC50 in experiment [1] is 33.8 µM (active); in experiment [2], 11.2 µM (active). Further, the result in experiment [3] was inactive.
For the compound `CCCN(C1CCN(C(=O)C2CCNCC2)CC1)[C@@H]1CCc2ccc(OC)cc2C1`, the AC50 in experiment [1] was 75 µM (active); in experiment [2] it was 50 µM (active); in experiment [6] it was 63.9 µM (active). In addition, the outcome in experiment [5] was inactive.
`CN(C)c1ccc(N=NS(=O)(=O)O)cc1`: the compound was classed as inactive in experiment [4]. Further, the AC50 is 10.7 µM (active) in experiment [5] and 21.1 µM (active) in experiment [3].
Regarding `COCCOCCOCCOC`, in experiment [2], the AC50 was 24.2 µM (active). The result in experiment [3] was inactive.
Consider `CCc1cc(SCc2sc(-c3ccc(C(F)(F)F)cc3)nc2CN2CCN(c3ccc(OC)cc3)CC2)ccc1OCC(=O)O`, for which the AC50 in experiment [4] was 34.5 µM (active).
In the case of `Cn1c(=O)cc(Oc2ccc(F)cc2F)c2cnc(NCC(C)(C)O)nc21`, the result in experiment [2] and in experiment [3] was inactive.
In the case of `O=C(O)c1cccc(Oc2ccccc2)c1`, the call in experiment [2] and in experiment [4] was inactive.
For the compound `CC(C)CCO`, the compound was called inactive in experiment [1], in experiment [2] and in experiment [3].
Turning to `CC(C)=CCCC(C)=CC=O`, the call in experiment [1], in experiment [2] and in experiment [3] was inactive.
With `CCCC(=O)OCC`, the call in experiment [2] and in experiment [4] was inactive.
On to `O=C(O)c1cccc(N(Cc2cccnc2)c2ccc(OC(F)F)c(OC(F)F)c2)c1`, for which the AC50 was 88.2 µM (active) in experiment [1], 76.9 µM (active) in experiment [2], 10.5 µM (active) in experiment [5] and 77.6 µM (active) in experiment [6].
Regarding `O=C(O)c1cc(N=Nc2ccc(S(=O)(=O)Nc3ccccn3)cc2)ccc1O`, the call in experiment [2] was inactive.
In the case of `C[C@](N)(Cc1ccc(O)c(O)c1)C(=O)O`, the result in experiment [4] was inactive.
For `Nc1nc2ncc(CNc3ccc(C(=O)N[C@@H](CCC(=O)O)C(=O)O)cc3)nc2c(=O)[nH]1`, the compound was classed as inactive in experiment [1], in experiment [2], in experiment [3] and in experiment [6].
For the compound `CNS(=O)(=O)c1cc(C(=O)N2CCC(CCN3C4CCC3CC(n3c(C)nc5ccccc53)C4)(c3cccc(F)c3)CC2)c(Cl)cc1F` (stereo not given), in experiment [4], the AC50 is 19.2 µM (active).
Turning to `Fc1ccccc1[C@@H](F)COC1CCC(Nc2ncnc3[nH]ncc23)CC1` (stereo not given in full), the results for the AC50 in experiment [1], in experiment [2] and in experiment [6] were 63.2 µM (active), 50 µM (active) and 54 µM (active), respectively. In addition, in experiment [3], the outcome was inactive.
For `CC1(C)C(=O)N(Br)C(=O)N1Br`, the result in experiment [1], in experiment [2] and in experiment [6] was inactive.
On to `O=C(OC[C@H]1O[C@@H](OC(=O)c2cc(O)c(O)c(OC(=O)c3cc(O)c(O)c(O)c3)c2)[C@H](OC(=O)c2cc(O)c(O)c(OC(=O)c3cc(O)c(O)c(O)c3)c2)[C@@H](OC(=O)c2cc(O)c(O)c(OC(=O)c3cc(O)c(O)c(O)c3)c2)[C@@H]1OC(=O)c1cc(O)c(O)c(OC(=O)c2cc(O)c(O)c(O)c2)c1)c1cc(O)c(O)c(OC(=O)c2cc(O)c(O)c(O)c2)c1`, for which the AC50 in experiment [1] is 26.3 µM (active). Further, in experiment [4], the compound was classed as inactive.
On to `CCOC(=O)c1ccc(C2CCC(NC[C@H](O)COc3ccc(O)c(NS(C)(=O)=O)c3)CC2)cc1` (stereo not given in full), for which the results for the AC50 in experiment [2] and in experiment [4] were 24.4 µM (active) and 5.31 µM (active), respectively. The result in experiment [3] was inactive.
`CCOC(=O)CC(CC(=O)OCC)(OC(C)=O)C(=O)OCC`: the compound was called inactive in experiment [2].
